Data published in the supplement of paper PMC6555819.

Test system: LXRa homodimer (NR concentration 270 nM)
Experiment: PBM binding z-score (relative to random genomic background probes); higher = stronger binding; sequences stand for … in GC…GCGATTGACAGCGTAGAATGAAGG
Outline: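 Binding buffer was PBS pH 7.4 with 2% milk, 0.02% Triton X-100, 1 mM DTT, 0.2 mg/mL BSA and 0.4 mg/ml salmon testes DNA. In it, ligand-free nuclear receptor dimers were incubated 1 h on custom Agilent 4×180K protein-binding microarrays carrying double-stranded probes. Antibodies against each partner (one per run) detected binding, and z-scores were calculated against random background probes after regression normalization of scanned fluorescence.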

Sequence	PBM binding z-score
TGTAGTTGGTCAAAGGTCACACACTCGAAATGCG	3.8
GCGACTGGGGCACCAGCAGGTTACCATAACTTAA	-0.495
CCTATTAGTTGACCATAAGGGCAACCGGAGCTCG	0.625
CCTACTGGGCCCTCAGGTCATTGATATCAACGTT	0.835
AACTCTAGGTAAAGTTCAGTGAAAGATCGATAGA	1.46
TCTATTAGTTGAAGCGCAACCGACGAGTCCGTTT	-0.0421
TCTATTAGTTTAAGGGCAACCGACGAGTCCGTTT	0.766
TAGCCTAGGTCAGATCGGGTCAGTATACGCTATA	0.202
GCGACTGGGGCATCAGCAGATTACCATAACTTAA	-0.401
TGTCAAAGTTCAAATGTAACGTAAGTATCCACAC	5.84
ATACCAAGCTGATCGTGAGGTCGTTGATACTAAC	0.391
CCCAGTAGGTTATGGGGCATTCAGGCAACGGTGA	-0.205
TAGCCGAGGTCAGATCGGGCCAGTATACGCTATA	0.00263
AATACAGGGTCATCGGAGGCCAGAGTACGCACAG	2.37
CCTTACGGGTCTCGAGGTTATAGCACGACGAGCG	-0.197
CCTGCTAGGTCATAGTCAGCTAATCTACAGTATG	0.646
GCGGCTAGGTCAACTGATGGTCAGCTAAAGCTCG	0.177
CGTACAGGGTCAGCTAGGCCAGAGTAGGGACGGC	-0.281
ATCTCAAGGTAACAAGTTCAGTGAAAGAGAGGAC	0.665
ATCTAAAGGTCGAGGTGAGTATAGAGAAAGGGAA	0.751
AGACAAAGTTCACTAGGTAACGTAAGATTCAGCT	2.65
CCTTACGGCTCACTGACAGGTTATAGCATTTGGA	0.304
